Test results taken from the supplement of paper PMC10849652.
The full data set covers some 7,900 targets. This sample favours those with a hit. About 0.6% of all pairs of compound and target were hits.

Columns and labels:
Test in all cases: log2 fold change, soluble protein after heating vs DMSO (PISA); higher = thermal stabilisation; K562 cells, 10 uM, 30 min; active = over 0.2 and 3.5 SD of the protein, either way, in both replicates (recomputed)
[1] = compound: C1=CC=C(C=C1)[C@H](COC2=CC3=C(C=C2)NC(=O)N3)NC(=O)C4=CC=CN(C4=O)CC5=CC(=C(C=C5)F)F
Method in brief: (§1)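 Thermal stability values are relative to control samples and come from duplicates. They are expressed as log2 fold changes. For measurement, K562 cells (2×10^6 cells/mL) received 10 μM compound for 30 min, and aliquots were heated for 3 min over 48°C-58°C, pooled, and extracted at 4°C in PBS with 0.5% NP-40. Soluble protein, the supernatant after 21,000xg for 90 min, was quantified by TMTpro 16plex LC-MS/MS with equalised channel sums.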

[2] = compound: CC1=C(SC2=C1C(=N[C@H](C3=NN=C(N32)C)CC(=O)N)C4=CC=C(C=C4)Cl)C
Method in brief: as §1

[3] = compound: CC1=C2C(=CC=C1)N=C(N(C2=O)C3=CC=CC=C3C)CN4C=NC5=C(N=CN=C54)N
Method in brief: as §1

[4] = compound: Cc1sc2c(c1C)C(c1ccc(Cl)cc1)=N[C@@H](CC(=O)OC(C)(C)C)c1nnc(C)n1-2
Method in brief: as §1

[5] = compound: c1ccc([C@@H]2C[C@H]2NC2CCNCC2)cc1
Method in brief: as §1

Measured: log2 fold change

STX17 (UniProt P56962)
inactive: [1] 0.03 | [2] 0.006 | [3] 0.029 | [4] 0.004 | [5] -0.058

TM9SF2 (UniProt Q99805)
UniProt Q99805, sequence (Q99805 whole entry, looked up): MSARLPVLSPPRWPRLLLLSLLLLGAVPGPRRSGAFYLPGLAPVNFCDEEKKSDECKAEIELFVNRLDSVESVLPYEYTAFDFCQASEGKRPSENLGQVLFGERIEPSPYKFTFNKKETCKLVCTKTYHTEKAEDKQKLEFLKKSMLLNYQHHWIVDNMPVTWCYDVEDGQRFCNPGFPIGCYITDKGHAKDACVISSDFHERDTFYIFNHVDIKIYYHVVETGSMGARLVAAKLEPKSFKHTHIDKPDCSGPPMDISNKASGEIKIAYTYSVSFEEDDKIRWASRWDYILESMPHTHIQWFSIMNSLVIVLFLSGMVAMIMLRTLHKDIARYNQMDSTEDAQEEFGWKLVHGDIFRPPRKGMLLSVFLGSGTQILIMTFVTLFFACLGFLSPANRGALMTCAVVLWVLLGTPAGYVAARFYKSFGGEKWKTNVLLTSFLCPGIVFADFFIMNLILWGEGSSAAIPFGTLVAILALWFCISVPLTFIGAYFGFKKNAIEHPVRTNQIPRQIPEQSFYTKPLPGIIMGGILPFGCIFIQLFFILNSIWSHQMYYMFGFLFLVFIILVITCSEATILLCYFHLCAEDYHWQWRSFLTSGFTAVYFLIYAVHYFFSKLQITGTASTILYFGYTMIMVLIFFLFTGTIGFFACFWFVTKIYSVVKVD
inactive: [1] 0.018 | [2] 0.035 | [3] 0.054 | [4] -0.044 | [5] -0.028

STARD3NL (UniProt O95772)
inactive: [1] 0.027 | [2] 0.025 | [3] 0.142 | [4] 0 | [5] 0.039

SNX3 (UniProt O60493)
inactive: [1] -0.057 | [2] 0 | [3] 0.105 | [4] -0.006 | [5] -0.064

SLC29A3 (UniProt Q9BZD2)
inactive: [1] 0.036 | [2] 0.033 | [3] 0.044 | [4] -0.352 | [5] 0.139

ST6GAL1 (UniProt P15907)
inactive: [1] 0.017 | [2] 0.012 | [3] 0.033 | [4] -0.018 | [5] -0.006

SSR3 isoform 2 (UniProt Q9UNL2)
inactive: [1] 0.016 | [2] -0.087 | [3] -0.107 | [4] -0.078 | [5] -0.168

TBP (UniProt P20226)
UniProt P20226, sequence (P20226 whole entry, looked up): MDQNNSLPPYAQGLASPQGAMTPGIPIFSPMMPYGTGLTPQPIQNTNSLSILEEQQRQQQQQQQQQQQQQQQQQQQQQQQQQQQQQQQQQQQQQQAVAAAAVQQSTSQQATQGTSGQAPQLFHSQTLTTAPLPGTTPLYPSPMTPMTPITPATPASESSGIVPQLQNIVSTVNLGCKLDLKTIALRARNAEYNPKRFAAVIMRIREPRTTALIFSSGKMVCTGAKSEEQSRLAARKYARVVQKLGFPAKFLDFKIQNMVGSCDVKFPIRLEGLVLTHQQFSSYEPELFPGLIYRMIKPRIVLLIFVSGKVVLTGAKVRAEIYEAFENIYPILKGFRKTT
inactive: [1] 0.016 | [2] 0.314 | [3] -0.158 | [4] 0.144 | [5] 0.07

SP1 (UniProt P08047)
inactive: [1] 0.002 | [2] -0.029 | [3] 0.016 | [4] 0.051 | [5] 0.02

SLC30A7 (UniProt Q8NEW0)
inactive: [1] -0.033 | [2] 0.052 | [3] -0.049 | [4] 0.039 | [5] -0.011

SPR (UniProt P35270)
inactive: [1] 0.026 | [2] 0.04 | [3] 0.031 | [4] -0.058 | [5] -0.105

STX7 (UniProt O15400)
inactive: [1] 0.023 | [2] 0.01 | [3] 0.027 | [4] -0.011 | [5] -0.011

SNX1 (UniProt Q13596)
inactive: [1] -0.019 | [2] 0.029 | [3] 0.038 | [4] -0.003 | [5] -0.07

SNW1 (UniProt Q13573)
inactive: [1] 0.03 | [2] 0.015 | [3] -0.036 | [4] 0.055 | [5] -0.035

STRN (UniProt O43815)
UniProt O43815, sequence (O43815 whole entry, looked up): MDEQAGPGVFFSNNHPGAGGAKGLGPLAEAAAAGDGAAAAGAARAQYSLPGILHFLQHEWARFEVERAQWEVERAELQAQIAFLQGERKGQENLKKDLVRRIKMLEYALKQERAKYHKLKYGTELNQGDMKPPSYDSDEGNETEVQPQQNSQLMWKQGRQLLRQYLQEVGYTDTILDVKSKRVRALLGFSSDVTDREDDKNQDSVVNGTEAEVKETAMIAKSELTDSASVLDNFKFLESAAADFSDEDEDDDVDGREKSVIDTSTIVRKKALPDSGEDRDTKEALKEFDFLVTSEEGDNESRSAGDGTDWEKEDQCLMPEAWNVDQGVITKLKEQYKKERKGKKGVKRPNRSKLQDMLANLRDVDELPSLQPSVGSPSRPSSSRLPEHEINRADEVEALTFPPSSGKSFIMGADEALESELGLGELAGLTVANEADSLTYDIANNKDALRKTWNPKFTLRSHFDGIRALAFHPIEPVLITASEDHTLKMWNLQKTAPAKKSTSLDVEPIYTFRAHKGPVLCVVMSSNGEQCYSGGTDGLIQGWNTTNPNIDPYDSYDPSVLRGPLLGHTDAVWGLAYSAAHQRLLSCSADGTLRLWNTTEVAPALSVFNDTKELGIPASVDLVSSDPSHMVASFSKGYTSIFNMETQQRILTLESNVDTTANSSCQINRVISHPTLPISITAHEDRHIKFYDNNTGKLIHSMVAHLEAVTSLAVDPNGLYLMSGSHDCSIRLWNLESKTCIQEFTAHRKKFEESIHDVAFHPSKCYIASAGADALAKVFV
inactive: [1] -0.025 | [2] 0.011 | [3] -0.003 | [4] -0.108 | [5] -0.017

SNRPD3 (UniProt P62318)
UniProt P62318, sequence (P62318 whole entry, looked up): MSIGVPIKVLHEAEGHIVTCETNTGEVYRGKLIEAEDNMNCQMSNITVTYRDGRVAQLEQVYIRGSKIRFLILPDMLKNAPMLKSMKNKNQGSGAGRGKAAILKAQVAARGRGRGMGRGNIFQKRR
inactive: [1] 0.035 | [2] -0.029 | [3] 0 | [4] 0.106 | [5] 0.036

TEX264 (UniProt Q9Y6I9)
inactive: [1] -0.024 | [2] 0.03 | [3] -0.072 | [4] -0.084 | [5] -0.02

SNX9 (UniProt Q9Y5X1)
inactive: [1] -0.051 | [2] 0.019 | [3] 0.048 | [4] 0.002 | [5] 0.017

TANK (UniProt Q92844)
UniProt Q92844, sequence (Q92844 whole entry, looked up): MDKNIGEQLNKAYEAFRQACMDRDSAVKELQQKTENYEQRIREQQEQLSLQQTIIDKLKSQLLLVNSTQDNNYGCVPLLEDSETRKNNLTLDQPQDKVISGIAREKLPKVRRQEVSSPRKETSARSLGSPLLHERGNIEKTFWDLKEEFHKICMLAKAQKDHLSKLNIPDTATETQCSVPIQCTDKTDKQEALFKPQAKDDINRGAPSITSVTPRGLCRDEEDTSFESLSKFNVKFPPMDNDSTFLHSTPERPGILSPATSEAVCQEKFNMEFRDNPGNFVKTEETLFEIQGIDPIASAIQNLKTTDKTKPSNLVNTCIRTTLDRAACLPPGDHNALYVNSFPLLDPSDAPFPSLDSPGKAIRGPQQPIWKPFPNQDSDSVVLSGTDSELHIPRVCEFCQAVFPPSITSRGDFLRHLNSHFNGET
inactive: [1] -0.001 | [2] -0.093 | [3] -0.019 | [4] 0.02 | [5] 0.026

SRCAP (UniProt Q6ZRS2)
inactive: [1] 0.074 | [2] 0.013 | [3] 0.101 | [4] -0.005 | [5] -0.136

SYMPK (UniProt Q92797)
inactive: [1] -0.127 | [2] 0.034 | [3] 0.101 | [4] -0.006 | [5] 0.02

TM9SF4 (UniProt Q92544)
inactive: [1] -0.038 | [2] 0.008 | [3] -0.001 | [4] -0.047 | [5] -0.032

TLK1 (UniProt Q9UKI8)
inactive: [1] 0.007 | [2] 0.036 | [3] 0.036 | [4] -0.036 | [5] 0.018

SPTBN1 (UniProt Q01082)
inactive: [1] -0.002 | [2] -0.033 | [3] 0.078 | [4] 0.027 | [5] 0.013

SLC25A36 (UniProt Q96CQ1)
inactive: [1] 0.027 | [2] -0.041 | [3] -0.066 | [4] 0.051 | [5] -0.008

STARD3 (UniProt Q14849)
inactive: [1] 0.011 | [2] -0.036 | [3] 0.14 | [4] 0.066 | [5] -0.153

TFR2 (UniProt Q9UP52)
inactive: [1] 0.01 | [2] 0.018 | [3] 0.004 | [4] 0.007 | [5] 0.026

TBC1D10B (UniProt Q4KMP7)
inactive: [1] -0.021 | [2] 0.062 | [3] 0.014 | [4] -0.026 | [5] 0.006

TCERG1 (UniProt O14776)
inactive: [1] -0.1 | [2] 0.106 | [3] 0.182 | [4] -0.065 | [5] -0.033

TIMM10B (UniProt Q9Y5J6)
UniProt Q9Y5J6, sequence (Q9Y5J6 whole entry, looked up): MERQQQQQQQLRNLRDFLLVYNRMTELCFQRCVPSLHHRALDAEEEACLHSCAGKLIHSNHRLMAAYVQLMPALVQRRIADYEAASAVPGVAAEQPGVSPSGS
inactive: [1] -0.018 | [2] 0.18 | [3] 0.058 | [4] 0.066 | [5] -0.026

TC2N (UniProt Q8N9U0)
inactive: [3] 0.053 | [4] 0.08

STIM1 (UniProt Q13586)
inactive: [1] -0.051 | [2] 0.044 | [3] 0.008 | [4] -0.014 | [5] -0.019

SUPT5H isoform 2 (UniProt O00267)
inactive: [3] -0.015

SLC38A2 (UniProt Q96QD8)
inactive: [1] -0.006 | [2] 0.044 | [3] 0.024 | [4] -0.028 | [5] 0.035

TIMM21 (UniProt Q9BVV7)
inactive: [1] -0.02 | [2] 0.052 | [3] 0.024 | [4] 0.004 | [5] -0.048

SPAST (UniProt Q9UBP0)
UniProt Q9UBP0, sequence (Q9UBP0 whole entry, looked up): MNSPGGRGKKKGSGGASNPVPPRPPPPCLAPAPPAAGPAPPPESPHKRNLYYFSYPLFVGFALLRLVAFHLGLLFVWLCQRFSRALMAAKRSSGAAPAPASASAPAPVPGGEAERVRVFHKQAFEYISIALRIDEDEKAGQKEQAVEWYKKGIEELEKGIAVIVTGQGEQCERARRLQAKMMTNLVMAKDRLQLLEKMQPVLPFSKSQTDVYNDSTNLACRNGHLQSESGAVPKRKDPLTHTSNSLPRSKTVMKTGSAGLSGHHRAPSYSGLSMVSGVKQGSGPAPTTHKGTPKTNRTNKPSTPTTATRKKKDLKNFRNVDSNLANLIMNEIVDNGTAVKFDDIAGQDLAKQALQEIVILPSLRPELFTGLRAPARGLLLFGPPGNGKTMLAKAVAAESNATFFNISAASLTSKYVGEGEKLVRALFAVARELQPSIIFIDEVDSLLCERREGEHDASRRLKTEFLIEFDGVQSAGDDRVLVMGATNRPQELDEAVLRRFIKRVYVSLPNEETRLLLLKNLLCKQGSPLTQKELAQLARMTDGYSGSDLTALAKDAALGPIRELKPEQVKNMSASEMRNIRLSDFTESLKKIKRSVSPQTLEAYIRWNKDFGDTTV
inactive: [1] -0.057 | [2] 0.026 | [3] 0.117 | [4] -0.016 | [5] -0.085

THAP9 (UniProt Q9H5L6)
inactive: [1] 0.093 | [2] 0.167 | [5] -0.046

TCOF1 isoform 3 (UniProt Q13428)
inactive: [4] -0.093

TK1 (UniProt P04183)
inactive: [1] 0.002 | [2] -0.008 | [3] -0.011 | [4] -0.019 | [5] 0.008

SNX2 isoform 2 (UniProt O60749)
inactive: [1] 0.092 | [2] 0.217 | [3] 0.094 | [5] 0.066

SRP72 (UniProt O76094)
inactive: [1] -0.068 | [2] -0.016 | [3] 0.047 | [4] 0.097 | [5] -0.016

TAF9 (UniProt Q16594)
UniProt Q16594, sequence (Q16594 whole entry, looked up): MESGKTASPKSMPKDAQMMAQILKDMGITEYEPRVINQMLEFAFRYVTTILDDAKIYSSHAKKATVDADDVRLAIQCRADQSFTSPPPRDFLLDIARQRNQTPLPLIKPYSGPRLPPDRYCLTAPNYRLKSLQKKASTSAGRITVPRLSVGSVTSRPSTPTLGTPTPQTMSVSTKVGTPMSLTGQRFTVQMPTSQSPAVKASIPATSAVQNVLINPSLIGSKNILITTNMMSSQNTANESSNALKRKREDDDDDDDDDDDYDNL
inactive: [1] 0.046 | [2] -0.043 | [3] -0.114 | [4] 0.049 | [5] 0.019

SSBP4 (UniProt Q9BWG4)
inactive: [1] 0.086 | [4] 0.037

TAF6L (UniProt Q9Y6J9)
inactive: [2] -0.209 | [4] 0.048 | [5] 0.073

TAOK2 (UniProt Q9UL54)
inactive: [4] 0.026

SLC25A42 (UniProt Q86VD7)
inactive: [1] 0.073 | [2] 0.051 | [3] -0.019 | [4] -0.005 | [5] 0.003

SRFBP1 (UniProt Q8NEF9)
inactive: [1] 0.011 | [2] -0.14 | [4] 0.048 | [5] -0.013

STEAP3 isoform 2 (UniProt Q658P3)
UniProt Q658P3, sequence (Q658P3 whole entry, looked up): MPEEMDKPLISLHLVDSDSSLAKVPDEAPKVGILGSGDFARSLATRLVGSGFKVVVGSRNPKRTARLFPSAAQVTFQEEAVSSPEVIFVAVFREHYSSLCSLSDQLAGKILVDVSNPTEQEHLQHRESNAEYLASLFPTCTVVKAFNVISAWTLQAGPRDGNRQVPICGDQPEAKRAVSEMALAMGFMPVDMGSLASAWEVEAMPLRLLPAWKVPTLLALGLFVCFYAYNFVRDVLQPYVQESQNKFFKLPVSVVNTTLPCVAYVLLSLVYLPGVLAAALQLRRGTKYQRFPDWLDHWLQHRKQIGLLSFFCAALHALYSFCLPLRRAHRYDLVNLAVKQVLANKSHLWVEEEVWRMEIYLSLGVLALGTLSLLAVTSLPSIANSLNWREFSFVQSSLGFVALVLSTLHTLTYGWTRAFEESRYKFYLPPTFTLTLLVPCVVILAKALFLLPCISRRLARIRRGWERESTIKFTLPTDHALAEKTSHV
inactive: [1] -0.011 | [2] 0 | [3] 0.022 | [4] -0.034 | [5] -0.04

SLC35B4 (UniProt Q969S0)
inactive: [1] 0.061 | [3] -0.069 | [4] -0.137

SSBP4 (UniProt U3KPY3)
inactive: [3] 0

SLC9A6 isoform 3 (UniProt Q92581)
inactive: [1] -0.057 | [2] 0.003 | [4] -0.005 | [5] 0.089

TDP1 (UniProt Q9NUW8)
inactive: [2] 0.068 | [5] 0.054

SLC46A1 (UniProt Q96NT5)
inactive: [2] -0.09 | [3] 0.075 | [4] 0.024 | [5] 0.256

SLC8B1 (UniProt Q6J4K2)
inactive: [1] 0.094 | [2] 0.178 | [3] 0.019 | [5] -0.049

SRXN1 (UniProt Q9BYN0)
inactive: [1] -0.02 | [2] 0.086 | [3] 0.117 | [4] -0.05 | [5] 0.086

TANGO6 (UniProt Q9C0B7)
UniProt Q9C0B7, sequence (Q9C0B7 whole entry, looked up): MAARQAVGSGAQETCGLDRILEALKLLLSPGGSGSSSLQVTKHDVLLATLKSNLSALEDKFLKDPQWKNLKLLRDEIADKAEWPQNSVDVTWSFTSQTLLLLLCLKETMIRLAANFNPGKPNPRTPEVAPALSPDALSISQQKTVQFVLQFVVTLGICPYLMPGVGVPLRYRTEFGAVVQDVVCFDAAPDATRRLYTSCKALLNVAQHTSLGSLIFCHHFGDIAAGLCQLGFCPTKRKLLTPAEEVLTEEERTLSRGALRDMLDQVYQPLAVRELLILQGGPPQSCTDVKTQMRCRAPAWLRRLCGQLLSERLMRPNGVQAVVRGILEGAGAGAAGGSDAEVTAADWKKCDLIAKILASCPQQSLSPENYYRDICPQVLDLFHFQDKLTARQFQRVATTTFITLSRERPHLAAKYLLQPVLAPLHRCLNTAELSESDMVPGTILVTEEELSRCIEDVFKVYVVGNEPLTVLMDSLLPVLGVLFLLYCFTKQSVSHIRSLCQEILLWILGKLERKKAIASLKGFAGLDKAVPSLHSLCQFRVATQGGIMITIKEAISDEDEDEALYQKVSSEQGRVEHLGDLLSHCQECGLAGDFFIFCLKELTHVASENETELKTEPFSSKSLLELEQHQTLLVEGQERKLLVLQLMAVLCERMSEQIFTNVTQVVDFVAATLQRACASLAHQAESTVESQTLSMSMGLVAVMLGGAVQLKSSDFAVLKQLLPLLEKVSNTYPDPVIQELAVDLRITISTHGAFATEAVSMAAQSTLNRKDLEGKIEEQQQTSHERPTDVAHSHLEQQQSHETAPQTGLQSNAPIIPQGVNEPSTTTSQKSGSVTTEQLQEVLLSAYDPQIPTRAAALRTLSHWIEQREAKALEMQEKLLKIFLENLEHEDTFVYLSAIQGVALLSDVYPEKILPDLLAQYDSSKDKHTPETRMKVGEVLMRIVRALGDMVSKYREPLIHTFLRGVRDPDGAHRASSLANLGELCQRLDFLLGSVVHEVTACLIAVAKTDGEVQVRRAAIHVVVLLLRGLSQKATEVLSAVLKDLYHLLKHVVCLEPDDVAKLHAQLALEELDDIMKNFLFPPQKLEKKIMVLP
inactive: [1] -0.139 | [2] 0.052 | [4] 0.018 | [5] -0.086

SRSF9 (UniProt Q13242)
inactive: [1] 0.045 | [2] -0.452 | [3] -0.38 | [5] 0.041

SLC39A1 (UniProt Q9NY26)
inactive: [2] -0.156 | [5] 0.053

TBC1D20 isoform 3 (UniProt Q96BZ9)
inactive: [1] 0.017 | [2] 0.069 | [3] -0.021
active: [5] -0.403

SMARCA4 (UniProt P51532)
inactive: [1] 0.073 | [2] -0.023 | [3] 0.244 | [5] -0.027
